The inhibition is the drop in the measured response relative to a control, in per cent.

Test [1] in a line: inhibitors of TNFa-induced NFkB p65 translocation, primary screen, imaging, HUVEC, MLSMR starter and 10KST1 sets (AID 438;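 active = inhibition above 20% together with a positive visual image hit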;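 also: compound added about 3h40 before a 20 min TNFalpha stimulation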;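 as to inhibition: signal is the nuclear over cytoplasmic p65 intensity ratio per well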). Conditions: HUVEC TNFa-induced p65 nuclear translocation; cell count: measured here: nuclei count (cytotoxicity indicator), at 2.08 µM; inhibition: at 2 µM, stronger effect = higher value, 0% TNFa-plus-vehicle, 100% no-TNFa wells.
The nature of test [2]: inhibitors of mutant huntingtin aggregation, primary screen, imaging, exon1htt(103Q)mCFP cells, high-content imaging (AID 483).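 Also: compound exposure lasted 3 days before fixation.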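 As to nuclei count: percent of the per-plate median nuclei count of sample wells.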 Conditions: exon1htt(103Q)mCFP cell line, aggregate imaging, at 2 µM; inhibition of aggregation: stronger effect = higher value; nuclei count: measured here: cell count, toxicity.
The nature of test [3]: inhibitors of E-selectin induction by TNFa, primary screen, imaging, HUVEC, immunofluorescence, MLSMR starter and 10KST1 sets (AID 487;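 active = visually confirmed hit in the image check and inhibition above 20%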;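 as to inhibition: signal is fraction of cell area covered by stained E-selectin grains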;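 as to nuclei count: 100% = median nuclei count of all wells on the same plate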). Conditions: HUVEC TNFalpha-induced E-selectin immunofluorescence imaging, at 2 µM; inhibition: stronger effect = higher value; nuclei count: measured here: cell number, toxicity.
Test [4] can be described thus: DUSP6 inhibitors restoring Erk phosphorylation by chemical complementation, primary imaging in DUSP6-transfected HeLa (AID 609;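 active = compounds giving at least 50% inhibition in the cell-based MKP-3 phosphatase rescue imaging test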;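 as to inhibition: phospho-Erk level distribution per well compared with pooled transfected vehicle control wells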). Conditions: HeLa MKP-3 transfected, phospho-Erk imaging KS statistic, at 10 µM, cells stimulated with TPA for 15 min.
Test [5] has as its target Dual specificity protein phosphatase 6 (Homo sapiens) (UniProt Q16828). Described as above. The following applies: HeLa MKP-3 transfected, phospho-Erk imaging KS statistic; at 10 µM; stronger effect = higher value; cells stimulated with TPA for 15 min.
Test [6] concerns the target Voltage-gated potassium channel subunit beta-2 (Rattus norvegicus) (UniProt P62483). Nature of the test: KvBeta enzyme negative modulators, primary screen, biochemical, NADPH fluorescence (AID 622;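 active = fluorescence slope higher than the sample average by over 3 SD, cut at about -0.22 in these data, passing the limit was not always enough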;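 also: slope of raw intensity against log time taken from 70 to 1610 s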). Conditions: recombinant KvBeta, 4-cyanobenzaldehyde reduction, at 10 µM, stronger effect = higher value.
The target is the same in test [7]. Nature of the test: KvBeta positive modulators, primary screen, biochemical, NADPH fluorescence (AID 623;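 active = NADPH fluorescence slope more negative than the mean of all samples by about 3 SD, 99.7% confidence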;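 also: fluorescence intensity change per second fitted from 20 to 320 s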). The following applies: Recombinant KvBeta, NADPH fluorescence decrease slope, 10 min; at 10 µM; stronger effect = lower value.
Test [8] deals with Muscarinic acetylcholine receptor M4 (Homo sapiens) (UniProt P08173). Nature of the test: compounds altering M4/GIRK thallium flux, either direction, primary screen, M4 allosteric agonist project, cell-based, HEK293 M4/GIRK, BTC-AM (AID 625;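 active = fluorescence slope after compound addition differing from the mean of all tested samples at 99.7% confidence, mostly higher but some lower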;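 also: thallium influx through GIRK channels coupled to M4 in HEK293 cells with BTC-AM dye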). The following applies: at 10 µM, actives lie on both sides.
Test [9] can be described thus: inhibitors of larval lipid processing in zebrafish, primary screen, whole organism, PED6 fluorescence, gall bladder and intestine (AID 686;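 active = a full or partial loss of lipid-probe fluorescence in the fish gall bladder, intestine or both, judged by eye; inactive = no fluorescence loss, or compound toxic to the fish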;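 also: larvae 5 to 7 days old with five fish per well; signal comes from phospholipase A2 cleavage of quenched PED6 carried via bile; overnight exposure to compound and PED6 before scoring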). Conditions: Zebrafish larvae PED6 lipid processing, fluorescence scoring; screened at 20 µM (by protocol).
Test [10] is described as follows: inhibitors of Chlamydomonas gravitaxis, primary screen, whole organism, Chlamydomonas reinhardtii, WT vs cilia-less mutant, absorbance, 96-well (AID 463189;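 active = inhibition at or above 50% relative to wild type and mutant plate controls; inactive = inhibition below 50%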;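 also: 0% = wild type cc124 cells in DMSO and 100% = ciliumless bld1 mutant cells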). Conditions: OD600 absorbance, 2 days, at 10 µM, stronger effect = higher value.
Test [11] in a line: inhibitors of Sendai virus-induced IRF3 signaling, primary screen, TLR/RLR signaling modifier project, cell-based, Sendai virus stimulus, luciferase, 10K MLSCN set (AID 602276;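 active = inhibition at or above 50% at 10 µM; inactive = inhibition below 50%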;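 also: firefly luciferase from ISG56 promoter only with Renilla not read in this screen; 0% = Sendai virus plus DMSO and 100% = medium plus DMSO without virus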). The following applies: HEK293 RL24 IRF3 luciferase reporter, at 10 µM, stronger effect = higher value.
Test [12] in a line: inhibitors of poly I:C-induced TLR3 signaling, primary screen, cell-based, poly I:C stimulus, luciferase, 10K MLSCN set (AID 602277;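 active = inhibition of the reporter signal at or above 50%; inactive = inhibition below 50%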). Conditions: HEK293-TLR3 RL24 IRF3 luciferase reporter, at 10 µM, stronger effect = higher value. In general terms: A reporter such as luciferase makes a cellular process visible.
Where [13] appears, read: measured here: cell density z-score.
[14] abbreviates: measured here: nuclear c-Myc green intensity z-score.
Setting [15] is: measured here: nuclear pErk red intensity z-score, stronger effect = higher value.

The structures appear in SMILES notation. Activity calls are given as the source filed them.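 The calls were made as follows, unless noted: active = visual image review flags a hit and inhibition of aggregation exceeds 20%; inconclusive = visual hit but inhibition at or below 20%; inactive = no hit on visual image review.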

Sequence of Muscarinic acetylcholine receptor M4 (Homo sapiens) (P08173 whole entry, looked up): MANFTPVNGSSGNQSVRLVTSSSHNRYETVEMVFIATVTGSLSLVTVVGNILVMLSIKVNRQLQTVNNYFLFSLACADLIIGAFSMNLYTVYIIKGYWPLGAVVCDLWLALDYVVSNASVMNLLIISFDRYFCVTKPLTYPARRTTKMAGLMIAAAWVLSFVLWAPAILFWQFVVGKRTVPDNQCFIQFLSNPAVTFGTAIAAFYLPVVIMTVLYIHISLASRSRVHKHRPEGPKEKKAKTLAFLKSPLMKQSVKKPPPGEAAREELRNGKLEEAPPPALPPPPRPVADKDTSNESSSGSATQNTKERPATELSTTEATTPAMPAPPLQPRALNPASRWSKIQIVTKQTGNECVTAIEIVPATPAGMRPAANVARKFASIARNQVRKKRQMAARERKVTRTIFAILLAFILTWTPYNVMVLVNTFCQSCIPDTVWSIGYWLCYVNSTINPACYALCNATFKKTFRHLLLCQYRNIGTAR
Sequence of Dual specificity protein phosphatase 6 (Homo sapiens) (Q16828 whole entry, looked up): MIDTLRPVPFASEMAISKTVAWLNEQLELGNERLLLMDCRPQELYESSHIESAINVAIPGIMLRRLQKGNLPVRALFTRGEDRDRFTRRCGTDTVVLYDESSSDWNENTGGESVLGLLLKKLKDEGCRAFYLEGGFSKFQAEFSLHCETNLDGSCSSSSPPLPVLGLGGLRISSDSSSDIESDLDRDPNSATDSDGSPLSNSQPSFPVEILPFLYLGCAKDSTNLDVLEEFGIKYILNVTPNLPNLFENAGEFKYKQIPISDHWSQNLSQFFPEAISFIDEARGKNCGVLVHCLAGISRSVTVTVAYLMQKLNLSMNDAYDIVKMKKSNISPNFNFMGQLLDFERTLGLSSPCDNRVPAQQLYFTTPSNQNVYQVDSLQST
Sequence of Voltage-gated potassium channel subunit beta-2 (Rattus norvegicus) (P62483 whole entry, looked up): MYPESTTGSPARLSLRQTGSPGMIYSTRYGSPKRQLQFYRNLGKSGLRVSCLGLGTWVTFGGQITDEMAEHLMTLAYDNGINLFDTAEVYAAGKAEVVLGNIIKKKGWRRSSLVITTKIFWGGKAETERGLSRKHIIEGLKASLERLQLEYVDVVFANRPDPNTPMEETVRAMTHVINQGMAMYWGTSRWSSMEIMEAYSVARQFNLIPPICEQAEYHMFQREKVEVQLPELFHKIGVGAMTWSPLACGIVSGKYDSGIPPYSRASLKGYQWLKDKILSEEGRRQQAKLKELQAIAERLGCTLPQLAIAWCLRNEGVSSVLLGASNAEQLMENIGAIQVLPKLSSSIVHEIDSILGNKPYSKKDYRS

Consider `Nc1nnnn1/N=C/c1ccccn1`, for which, in test [1], the cell count is 568. In addition, the inhibition in [1] was -2.8% (inactive); in [3] it was -155% (inactive); in test [5] it was 34.3% (inactive); in test [10], 26.1% (inactive); in test [11], -14.9% (inactive); in test [12], -32% (inactive). Further, in test [2], the inhibition of aggregation was -8.1% (inactive). Also, the nuclei count stood at 98.2% in [2] and 142% in test [3]. Besides, the z-score in test [4] (setting [13]) is 1.54; in test [4] (setting [14]), -1.1; in test [4] (setting [15]), -0.159. In addition, the fluorescence slope in test [6] was -0.513 (inactive); in test [8], 0.00549 (inactive). Besides, the NADPH fluorescence slope in test [7] was -6e-05 (inactive). Also, the outcome in [9] was inactive.

With `CCOc1ccccc1N1CCN(c2nc3ccccc3nc2C(C#N)C(=O)OC)CC1` (stereo not given), in test [1], the cell count was determined as 535. Moreover, the inhibition in test [1] is 0.2% (inactive); in test [3], -43.1% (inactive); in [5], -9.53% (inactive); in test [10] it was -13.8% (inactive); in [11], 10.2% (inactive); in test [12], 16.1% (inactive). Moreover, the inhibition of aggregation in test [2] is -3.8% (inactive). For the same compound, the nuclei count in test [2] was 106%; in test [3], 102%. Further, the z-score in test [4] (setting [13]) was -0.286; in test [4] (setting [14]), 0.234; in [4] (setting [15]), 1.2. Besides, the fluorescence slope was -0.501 (inactive) in [6] and 0.00534 (inactive) in [8]. Moreover, in test [7], the NADPH fluorescence slope was -7e-05 (inactive). The result in test [9] was inactive.

For the compound `Cc1cc(C)n(C(=O)CNC(=O)C2COc3ccccc3O2)n1` (stereo not given), the cell count in test [1] amounted to 659. Further, the inhibition is -7.8% (inactive) in test [1]; -92.7% (inactive) in [3]; 3.66% (inactive) in [5]; 15.9% (inactive) in test [10]; 15.9% (inactive) in test [11]; 20.1% (inactive) in [12]. Moreover, in test [2], the inhibition of aggregation was -13.6% (inactive). For the same compound, the nuclei count came to 105% in test [2] and 124% in test [3]. Besides, the z-score in test [4] (setting [13]) is 0.273; in [4] (setting [14]), -1.59; in test [4] (setting [15]), 0.636. Further, the fluorescence slope in test [6] is -0.393 (inactive); in [8], 0.00449 (inactive). Further, the NADPH fluorescence slope in [7] was -4.6e-05 (inactive). In addition, the outcome in test [9] was inactive.

As for `O=C(C1CC1(c1ccccc1)c1ccccc1)N1CCOCC1` (stereo not given), the cell count in test [1] was determined as 402. The inhibition in test [1] is -6.3% (inactive); in [3] it was -60.9% (inactive); in [5], -0.584% (inactive); in test [10], 35% (inactive); in test [11] it was 18.5% (inactive); in test [12], 22.6% (inactive). Also, in test [2], the inhibition of aggregation was 13.6% (inactive). In addition, the nuclei count in [2] was found to be 80.6%; in test [3], 150%. The results for the z-score in test [4] (setting [13]), in test [4] (setting [14]) and in test [4] (setting [15]) were 0.0865, -1.65 and -0.311, respectively. In addition, the fluorescence slope was -0.416 (inactive) in [6] and 0.00482 (inactive) in test [8]. In addition, in test [7], the NADPH fluorescence slope is -6.1e-05 (inactive). Further, the result in test [9] was inactive.

Turning to `COc1cccc(N2C(=O)C(O)=C(C(C)=O)C2c2ccc(OC)c(OC)c2)c1` (stereo not given), the cell count in test [1] came out at 652. Moreover, the inhibition in test [1] was -3.8% (inactive); in test [3], 34% (inactive); in test [5] it was 2.46% (inactive); in [10], -2.64% (inactive); in test [11], 5.42% (inactive); in [12], -0.11% (inactive). Moreover, the inhibition of aggregation in test [2] is 14% (inactive). Also, the nuclei count was determined as 104% in test [2] and 106% in [3]. For the same compound, the z-score in [4] (setting [13]) is -1.18; in [4] (setting [14]), -0.212; in test [4] (setting [15]) it was 0.653. Besides, the fluorescence slope was -0.453 (inactive) in [6] and 0.00642 (inactive) in test [8]. Besides, the NADPH fluorescence slope in test [7] is -6.1e-06 (inactive). In addition, the compound was classed as inactive in test [9].

Take `COc1ccc2c(c1)n([O-])c1c([n+]2=O)CCC1`: the cell count in [1] came out at 640. Besides, the inhibition was -4.7% (inactive) in [1]; -56.2% (inactive) in test [3]; 3.49% (inactive) in [5]; -9.94% (inactive) in test [10]; -10.3% (inactive) in [11]; 99.2% (active) in test [12]. For the same compound, the inhibition of aggregation in test [2] was -32.6% (inactive). Further, the nuclei count worked out at 113% in test [2] and 108% in [3]. Moreover, the z-score in test [4] (setting [13]) was -0.812; in test [4] (setting [14]), 2.02; in test [4] (setting [15]) it was -1.59. The fluorescence slope was -0.367 (inactive) in test [6] and 0.00434 (inactive) in test [8]. Moreover, the NADPH fluorescence slope in [7] is -3.5e-05 (inactive). Further, in test [9], the result was inactive.

For `CN(C)CC(O)COc1ccc(-c2ccc(C#N)cc2)cc1` (stereo not given), the cell count in test [1] is 626. In addition, the inhibition in test [1] is -1.5% (inactive); in test [3], -19.8% (inactive); in test [5], -2.59% (inactive); in test [10], 98.7% (active); in [11], -0.588% (inactive); in [12] it was -4.77% (inactive). In addition, in test [2], the inhibition of aggregation is 6.6% (inactive). Moreover, the nuclei count in [2] is 89.7%; in [3], 139%. The figures for the z-score in test [4] (setting [13]), in [4] (setting [14]) and in test [4] (setting [15]) were 0.638, -0.472 and 2.41, respectively. Further, the results for the fluorescence slope in [6] and in test [8] were -0.371 (inactive) and 0.00456 (inactive), respectively. Moreover, in [7], the NADPH fluorescence slope was -4.8e-05 (inactive). Also, in test [9], the result was inactive.

For the compound `CCOC(=O)C1(C(=O)OCC)C(c2ccccc2)CC(O)N1C(C)=O` (stereo not given), in [1], the cell count was 820. For the same compound, the inhibition in [1] was -8.8% (inactive); in [3], -65.8% (inactive); in [5], 32.3% (inactive); in [10] it was 33.6% (inactive); in [11] it was 15% (inactive); in [12], 22.6% (inactive). For the same compound, the inhibition of aggregation in test [2] is -55.9% (inactive). In addition, the nuclei count was 103% in test [2] and 126% in test [3]. Also, the z-score in test [4] (setting [13]) was -0.838; in [4] (setting [14]), 1.16; in test [4] (setting [15]), -0.266. The fluorescence slope in test [6] was -0.351 (inactive); in test [8], 0.00504 (inactive). For the same compound, the NADPH fluorescence slope in test [7] was -2.6e-05 (inactive). For the same compound, the result in test [9] was inactive.

Regarding `CCOC(=O)C1=C(CSc2nc(C)cc(C)c2C#N)OC(N)=C(C#N)C1c1cccs1` (stereo not given), the cell count in [1] is 502. The inhibition in test [1] is 7.3% (inactive); in test [3] it was -103% (inactive); in test [5], -2.47% (inactive); in test [10], 8.41% (inactive); in [11], 13.2% (inactive); in test [12], 23.4% (inactive). Besides, the inhibition of aggregation in test [2] was -14.2% (inactive). The nuclei count is 102% in [2] and 95% in [3]. The z-score in test [4] (setting [13]) was 0.722; in [4] (setting [14]), -1.39; in [4] (setting [15]), -0.564. In addition, the fluorescence slope in [6] was -0.493 (inactive); in test [8], 0.00829 (inactive). Moreover, the NADPH fluorescence slope in [7] is -2.9e-05 (inactive). For the same compound, in test [9], the compound was classed as inactive.

Regarding `CCOC(=O)CNC(=O)Nc1ccccc1C(=O)OC`, in [1], the cell count came to 676. Moreover, the inhibition in [1] is -2.9% (inactive); in test [3], 15.4% (inactive); in test [5] it was -7.67% (inactive); in test [10], -5.32% (inactive); in test [11], 10.2% (inactive); in test [12], 18.3% (inactive). Also, the inhibition of aggregation in [2] is -5.8% (inactive). The nuclei count is 83.8% in [2] and 119% in test [3]. For the same compound, the z-score in test [4] (setting [13]) was 0.104; in [4] (setting [14]), 0.241; in test [4] (setting [15]) it was -0.382. Moreover, the fluorescence slope in test [6] is -0.507 (inactive); in [8] it was 0.00626 (inactive). For the same compound, the NADPH fluorescence slope in test [7] was -0.000189 (active). In addition, the compound was classed as inactive in test [9].
